Data on 57 compounds can be found in PubChem BioAssay AID1851 (National Center for Advancing Translational Sciences (NCATS), 2009).

Several values for one entry are separate records, joined by “and”; a condition that tells them apart may be missing. Equal values may be shown once. Out of some 16,000 compounds screened, about 5,700 (36%) were called active. Another 24% or so got no clear call; they are omitted. Calls follow the shape of the dose curve; as a rule, active = well fitted curve in the direction sought with a large enough effect; inconclusive = small, poorly fitted or top-dose-only effect, or effect the other way; inactive = no such curve, though single readings can be large or run the other way. The list shows a part of the results.
% is scaled to controls: 0 for no effect and ±100 for the full control effect.

Chain of Cytochrome P450 1A2 (Homo sapiens) (P05177 whole entry, looked up): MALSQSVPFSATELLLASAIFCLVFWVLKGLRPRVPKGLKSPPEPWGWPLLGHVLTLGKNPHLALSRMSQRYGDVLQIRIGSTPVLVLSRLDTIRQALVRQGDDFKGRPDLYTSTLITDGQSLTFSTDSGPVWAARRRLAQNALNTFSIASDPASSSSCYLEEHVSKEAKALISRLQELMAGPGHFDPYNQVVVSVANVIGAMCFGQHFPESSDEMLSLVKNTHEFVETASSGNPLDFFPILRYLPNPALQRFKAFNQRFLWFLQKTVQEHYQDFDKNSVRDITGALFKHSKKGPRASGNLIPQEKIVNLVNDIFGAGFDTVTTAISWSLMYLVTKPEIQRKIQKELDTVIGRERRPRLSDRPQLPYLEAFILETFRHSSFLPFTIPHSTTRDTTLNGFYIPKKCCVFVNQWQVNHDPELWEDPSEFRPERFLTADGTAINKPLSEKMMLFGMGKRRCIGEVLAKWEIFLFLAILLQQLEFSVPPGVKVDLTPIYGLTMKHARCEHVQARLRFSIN

This experiment concerns the target Cytochrome P450 1A2 (Homo sapiens) (UniProt P05177). The experiment in a line: Cytochrome panel assay with activity outcomes. The following applies: recombinant CYP, pro-luciferin dealkylation, luminescence, p450-cyp1a2; series mostly up to 57.1 µM; activity, negative = inhibition: at the top concentration.
Take `CCc1ccc(OCC(=O)Nc2ccc(-c3nc4ccccc4o3)c(O)c2)cc1`: the “activity, negative = inhibition” value was 8.68% (inactive).

For `COc1cc2ccc([C@H](C)NCC#N)cc2cc1OC`, the AC50 was 0.501 µM (active).

On to `Cc1cnc(CNc2nc(-c3ccc(N(C)C)cc3)nc3ccccc23)cn1`, for which the AC50 was 3.16 µM (active).

On to `C[C@@H](C[C@H](N)C(=O)O)C(=O)O`, for which the activity, negative = inhibition is -18.7% [at 11.4 µM] (inactive).

Turning to `O=C1C[C@@H](O)[C@@H](O)[C@H]2[C@@H]3C(=O)N(Cc4ccccc4)C(=O)[C@@H]3CC[C@H]12`, the activity, negative = inhibition was 7.93% [at 11.4 µM] (inactive) and -5.24% [at 11.4 µM] (inactive).

Regarding `O=C(c1ccc([N+](=O)[O-])cc1)n1nc(-c2ccccc2)nc1NCc1ccccc1`, the concentration at half-maximal activity (AC50) was 7.08 µM (active).

For `O=C(Nc1cccc(F)c1)N1CCC2(CC1)CCN(C(=O)c1ccco1)CC2`, the “activity, negative = inhibition” value was -7.71% (inactive).

On to `Cc1nn(-c2nc3ccccc3[nH]2)c(N)c1-c1ccc(Cl)cc1`, for which the half-maximal activity concentration (AC50) is 5.62 µM (active).

On to `CC(Oc1ccc(O)cc1)(P(=O)(O)O)P(=O)(O)O`, for which the “activity, negative = inhibition” value is 8.37% (inactive).

Turning to `CCN1C(=O)[C@H]2[C@@H]3[C@H](O)[C@H](O)CC(=O)[C@H]3CC[C@H]2C1=O`, the activity, negative = inhibition is -11.3% [at 11.4 µM] (inactive) and -4.71% [at 11.4 µM] (inactive).

Take `Cn1c(=O)c2[nH]c(-c3ccccc3)nc2n(C)c1=O`: the AC50 was 2 µM (active).

On to `COc1ccc(S(=O)(=O)NCCC(=O)NCc2ccc(F)cc2)cc1`, for which the “activity, negative = inhibition” value was -6.97% (inactive).

For `Cn1cccc1C(=O)N1CCC2(CCN(Cc3ccccc3)CC2)CC1`, the “activity, negative = inhibition” value was 10.3% (inactive).

In the case of `N[C@@H](Cc1c[nH]c2ccc([N+](=O)[O-])cc12)C(=O)O`, the activity, negative = inhibition is -10.4% [at 11.4 µM] (inactive).

`CCc1ccc(C(=O)COC(=O)c2cccc(N3C(=O)c4c(C)nc5ccccc5c4C3=O)c2)cc1`: the “activity, negative = inhibition” value was -14.4% (inactive).

Take `O=C(NCc1cc(F)cc2c1OCCO2)[C@H]1C[C@@H]1[C@H](NP(=O)(c1ccccc1)c1ccccc1)c1ccccc1`: the AC50 was 15.8 µM (active).

Take `COC(=O)c1ccc(NC(=S)NC2CCCCC2)cc1`: the AC50 was 14.1 µM (active).

For `CN1CC[C@@]2(CCCN(C(=O)c3cc(C(F)(F)F)cc(C(F)(F)F)c3)C2)C1`, the “activity, negative = inhibition” value is -5.26% (inactive).

Turning to `CCN1CCN(C(c2ccccn2)c2c(NC(=O)c3ccccc3)sc(C)c2C)CC1` (configuration not stated), the “activity, negative = inhibition” value is -13.5% (inactive).

Turning to `Nc1nnc(SCCOc2cccc(Br)c2)s1`, the AC50 is 5.01 µM (active).

`Cn1c(=O)[nH]c(=O)c2c1nc(CN1CCOCC1)n2Cc1ccccc1`: the “activity, negative = inhibition” value is 2.89% (inactive).

For `Cc1ccccc1-c1cncnc1NCc1cccnc1`, the AC50 is 15.8 µM (active).

Turning to `CCN(CC)CCCCCCCCOC(=O)c1cc(OC)c(OC)c(OC)c1`, the “activity, negative = inhibition” value was -7.41% (inactive).

Turning to `O=C(Nc1ccccc1C(=O)NCCc1ccccc1)c1ccco1`, the AC50 is 5.01 µM (active).

With `Nc1ccc(C(=O)NCC(=O)O)cc1`, the activity, negative = inhibition was -6.23% [at 25.6 µM] (inactive).

`CCOC(=O)c1ccc(NC(=O)C2CCCO2)cc1` (configuration not stated): the AC50 was 2.51 µM (active).

In the case of `O=C(O)c1ccc2c(c1)C(=O)N(C(Cc1ccc(O)cc1)C(=O)O)C2=O` (configuration not stated), the “activity, negative = inhibition” value is 3.34% (inactive).

For the compound `O[C@@H](c1cc([C@@]23C[C@H]4CC[C@@H]2C[C@H](C4)C3)nc2c(Cl)cc(Cl)cc12)[C@@H]1CCCCN1`, the activity, negative = inhibition is -10.5% [at 2.29 µM] (inactive).

Consider `OCCN1CCOCCOCCN(CCO)CCN(CCO)CC1`, for which the “activity, negative = inhibition” value is -6.35% (inactive).

As to `Nc1ncnc2c1ncn2[C@H]1O[C@@H](C(=O)O)[C@@H](O)[C@H]1O`, the activity, negative = inhibition was -10.9% [at 11.4 µM] (inactive).

Take `CC(C)NC(=O)c1ccc2c(=O)n(Cc3ccco3)c(=S)[nH]c2c1`: the AC50 was 15.8 µM (active).

For `O=C(c1cc(C(F)(F)F)cc(C(F)(F)F)c1)N1CCC2(CCCN(Cc3ccncc3)C2)CC1`, the “activity, negative = inhibition” value was -16.3% (inactive).

Take `CCOc1ccc(OCCOc2ncnc3ccccc23)cc1`: the AC50 is 12.6 µM (active).

As for `CCOC(=O)C1=NO[C@@]2(C=C(Br)C3(OCCCO3)[C@H]3O[C@H]32)C1`, the activity, negative = inhibition is 1.82% [at 11.4 µM] (inactive).

For the compound `O=C(c1ccncc1)N1CCC[C@@]2(CCN(c3ccccc3)C2)C1`, the “activity, negative = inhibition” value was -10.4% (inactive).

`CN1CC[C@@]2(CCCN(C(=O)c3cccn3C)C2)C1`: the “activity, negative = inhibition” value is 10.5% (inactive).

As for `C#C[C@]1(O)CC[C@@H]2[C@H]3CCc4cc(OC)ccc4[C@@H]3CC[C@@]21C`, the AC50 is 0.501 µM (active).

Regarding `O=C(O)c1ccccc1-c1ccccc1C(=O)Nc1ccc2c(c1)Cc1ccccc1-2`, the activity, negative = inhibition was -7.14% [at 2.29 µM] (inactive).

On to `C[C@H]1COC(=O)[C@H](Cc2ccccc2)NC(=O)[C@@H](C)COC(=O)[C@H](Cc2ccccc2)NC1=O`, for which the activity, negative = inhibition was 9.1% [at 11.4 µM] (inactive).

Take `Oc1ccc(-c2[nH]ncc2-c2ccc(Cl)cc2)c(O)c1`: the AC50 is 1.58 µM (active).

In the case of `CCSC1=C(C#N)C2(CCCCC2)C(C#N)=C(N)N1`, the concentration at half-maximal activity (AC50) is 12.6 µM (active).

As for `COC(=O)c1cc(OC)c(OC)cc1NC(=S)N1CCCCC1`, the AC50 was 1.58 µM (active).

As for `CCc1nc(SCC(=O)NCCc2ccccc2)c2oc3ccccc3c2n1`, the concentration at half-maximal activity (AC50) is 1.58 µM (active).

As for `CCOc1ccccc1Oc1c(C)oc2cc(OC(=O)c3ccco3)ccc2c1=O`, the “activity, negative = inhibition” value was -30% (inactive).

As for `Cc1ccc(/C=N/NC(=O)C2CCN(Cc3ccc(F)cc3Cl)CC2)o1`, the “activity, negative = inhibition” value is -26% (inactive).

`C=CCC(C(=O)OC)(C(=O)OC)c1ccc([N+](=O)[O-])cn1`: the “activity, negative = inhibition” value is -1.25% (inactive).

For `COc1ccc(O[C@H]2C=C[C@@H](c3ccccc3)O[C@H]2CO/N=C(/C)CCC(=O)OC[C@@H]2O[C@H](c3ccccc3)C=C[C@@H]2Oc2ccc(OC)cc2)cc1`, the activity, negative = inhibition is -1.91% [at 11.4 µM] (inactive).

`CCc1ccc(C2=Nn3c(nnc3-c3cccs3)SC2)cc1`: the AC50 was 3.55 µM (active).

As for `C=CCn1c(SCC)nc2sc3c(c2c1=O)CCc1ccccc1-3`, the AC50 is 1.78 µM (active).

For the compound `COc1ccc(/C(C)=N/NC(=O)c2ccc(CSc3cccc4cccnc34)cc2)cc1OC`, the AC50 was 11.2 µM (active).

As for `Cc1cccc(C)c1NC(=O)C(NC=O)c1ccccc1Cl` (configuration not stated), the “activity, negative = inhibition” value was 2.26% (inactive).

`c1ccc2sc(N3CCN(Cc4ccc5c(c4)OCO5)CC3)nc2c1`: the AC50 was 1 µM (active).

Regarding `O=c1onc2n1-c1cc(Br)ccc1OC2`, the AC50 was 0.794 µM (active).

As for `CN(Cc1ccco1)c1ncnc2ccc(-c3ccoc3)cc12`, the AC50 is 2.51 µM (active).

On to `CC(C)CC(=O)Nc1ccc2c(c1)oc1ccccc12`, for which the AC50 is 0.794 µM (active).

Take `CCc1ccc(OCCCC(=O)Nc2ccc(N3CCCCC3)cc2)cc1`: the “activity, negative = inhibition” value was -6.6% (inactive).

With `Clc1ccc(-c2nnc(-c3ccccc3)c(N3CCSCC3)n2)cc1`, the AC50 was 1.12 µM (active).

The term AC50 denotes the midpoint of the concentration-response curve, whichever way the signal moves.
